In PubChem BioAssay (NCI):
About 83,000 compounds went through this panel and 20% of them were active in at least one assay; those are over-represented in the sample as a whole.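 Percent growth is the endpoint: 0 to 100 indicates growth inhibition (40 means 60% inhibition), 0 means no net growth, and negative values indicate cell death.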 A number with no mark means an inactive call. Active and inactive are the calls of the source. Rule for the calls: active = growth percent below 10; inactive = the rest.

Tests used:
Test in all cases: NCI-60 one-dose screen, 48 h (100 = growth as untreated, 0 = no growth, -100 = all killed)
Settings in all cases: 10 µM unless noted
DU-145 prostate = system: DU-145 prostate
K-562 leukemia = system: K-562 leukemia
MALME-3M melanoma = system: MALME-3M melanoma
MDA-MB-231 breast = system: MDA-MB-231 breast
RXF 393 renal = system: RXF 393 renal
SF-268 CNS = system: SF-268 CNS
SF-539 CNS = system: SF-539 CNS
UACC-257 melanoma = system: UACC-257 melanoma
M14 melanoma = system: M14 melanoma
HCT-15 colon = system: HCT-15 colon
HT29 colon = system: HT29 colon
SNB-75 CNS = system: SNB-75 CNS
SNB-19 CNS = system: SNB-19 CNS
U251 CNS = system: U251 CNS
PC-3 prostate = system: PC-3 prostate
SK-MEL-5 melanoma = system: SK-MEL-5 melanoma
UACC-62 melanoma = system: UACC-62 melanoma
LOX IMVI melanoma = system: LOX IMVI melanoma
SK-MEL-28 melanoma = system: SK-MEL-28 melanoma

Compound | growth (DU-145 prostate) [%] | growth (K-562 leukemia) | growth (MALME-3M melanoma) [%] | growth (MDA-MB-231 breast) [%] | growth (RXF 393 renal) | growth (SF-268 CNS) [%] | growth (SF-539 CNS) [%] | growth (UACC-257 melanoma) | growth (M14 melanoma) [%] | growth (HCT-15 colon) [%] | growth (HT29 colon) | growth (SNB-75 CNS) [%] | growth (SNB-19 CNS) [%] | growth (U251 CNS) [%] | growth (PC-3 prostate) [%] | growth (SK-MEL-5 melanoma) [%] | growth (UACC-62 melanoma) | growth (LOX IMVI melanoma) [%] | growth (SK-MEL-28 melanoma) [%]
CCN(C(=O)Nc1cccc2ccccc12)c1ccccc1 | 107 | 89.3% | 90.6 | 105 | 120% | 104 | 93.5 | 112% | 106 | 90.8 | 103% | 92.4 | 102 | 97.7 | 85.9 | 95.5 | 80.5% | 102 | 112
COc1ccc2[nH]c(O)c(/C=c3/ccc4c(c3)N=C(c3ccc(C(F)(F)F)cc3)N=4)c2c1 | 86.6 | 29.7% | 99.9 | 74.8 | -4.65% (active) | 85.6 | 78.2 | 94.9% | 90.1 | 53.9 | 80% | 60.7 | 81.4 | 51.6 | 43.1 | 79.1 | 86% | 58.2 | 83.9
Cc1c(O)c(=O)n(-c2ccccc2)n1C | 116 | 106% | 112 | 99.1 | 124% | 114 | 97.6 | 119% | 100 | 92.7 | 103% | 98.3 |  | 105 | 92 | 110 | 98.7% | 105 | 111
CC(CN1CCN(CCOCCO)CC1)CN1c2ccccc2Sc2ccc(Cl)cc21 (stereo not drawn) | 70.3 | 6.64% (active) | 45.1 | 29.9 | 56.8% | 63.8 | 79.2 | -3.9% (active) |  | 32.7 | -30.1% (active) | 69.7 | 100 | 58.6 | 43.9 | 16.1 | -42.8% (active) | 20.5 | 49
c1ccc(C(CC2=NCCCN2)c2ccccc2)cc1 | 102 | 107% | 93.2 | 88.6 | 113% | 100 | 88 | 97.7% | 92.5 | 114 | 102% | 86.2 | 107 | 90.8 | 83.9 | 105 | 89.6% | 97.8 | 107
COc1ccc(/C=c2\c(=O)n(-c3ccccc3)c3nn4c(n23)=NNC42CCCCC2)cc1 | 106 | 109% | 97.8 | 87.3 | 110% | 92 | 102 | 111% | 102 | 102 | 106% | 87.7 |  | 103 | 90.1 | 100 | 93.2% | 95.1 | 111
CC1=C(C(=O)Nc2ccc(F)cc2)C(c2ccc(C)cc2)C2=C(CC(C)(C)CC2=O)N1 (stereo not drawn) | 106 | 93.3% | 102 | 86.6 | 92.1% | 88 | 93.3 | 98.5% | 101 | 94 | 100% | 55.7 |  | 88.8 | 75.3 | 94.1 | 86.4% | 90 | 97.1
CC(C)COC(=O)NC(C)(C)C | 115 | 92.8% | 107 | 119 | 113% | 109 | 101 | 102% | 104 | 98 | 93% | 86.7 | 111 | 107 | 102 | 109 | 107% | 103 | 113
